Screening results deposited in PubChem BioAssay by National Center for Advancing Translational Sciences (NCATS).
IL-1B inflam inh: blocks inflammasome-driven IL-1 beta release; THP-1 LPS/ATP IL-1B secretion, AlphaLISA, 16 h; hits give low values; activity change, % at 57.5 µM; 4.7% of 360,000 active; in the data active means activity change below about -50%; inconclusive means mostly about -30% to -49%; further: on the % scale 0 is the no-effect control and ±100 the full control effect
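Secreted IL-1B measured by AlphaLISA bead assay after 16 h compound exposure of THP-1 cells; compounds (final up to 57.5 uM) added 1 h before LPS (250 ng/mL) and ATP (1.25 mM) stimulation; lower signal means less secretion.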
ATXN viability: viability counter-screen for ATXN expression inhibitors; 0.49% of 400,000 active; Potency, µM (titrated, usually from 56.7 µM), hits mostly cytotoxic; AID 651635; S2 cells (HEK-293 line with an ATXN2-luciferase reporter) viability, CellTiter-Fluor protease fluorescence, 24 h; further: potency means the concentration at half of the fitted maximal effect; nearly all actives have a fitted effect of over 40% in size
ATXN2 expr inh: ATXN2 expression inhibition; 0.72% of 360,000 active; AID 1745845; Potency, µM (titrated, usually from 57 µM), for the others: at the top dose activity change, negative = inhibition, most hits filed as inhibitors; HEK-293 ATXN2-luciferase reporter, luminescence, 24 h; further: potency means the concentration at half of the fitted maximal effect; on the % scale 0 is the no-effect control and ±100 the full control effect; nearly all actives have a fitted effect of over 55% in size
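qHTS (up to 57 uM final) was run with 24 h compound exposure of reporter cells at 37 °C. Each well was multiplexed: SteadyGlo luminescence measured ATXN2-luciferase expression after a fluorogenic Gly-Phe-AFC viability readout (25 uM final).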
SW480 rereplic: inducers of DNA re-replication in SW480 colon cancer cells | 1.8% of 340,000 active | SW480 DNA re-replication, Hoechst DNA content imaging, 48 h | Potency, µM (highest dose often 46.1 µM), for the others: at the top dose re-replication activation, actives largely listed as activators | AID 624297; further: potency means the concentration at half of the fitted maximal effect; % of control where 0% means no effect; nearly all actives have a fitted effect of over 55% in size
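Readout is total intensity of Hoechst-stained nuclei, excited at 405 nm and collected at 500-530 nm. Compound treatment lasted 48 hr at 37 C in 5% CO2 before staining.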
PINK1 expr mod: changes PINK1 expression. PINK1 immunofluorescence, high-content cytometry, 24 h. 0.2% of 410,000 active. Potency, µM (top dose mostly 76.6 µM), inactives show top-dose activation (PINK1 increase), actives largely listed as activators; active means well fitted activation curve with a large enough effect; inconclusive means small, poorly fitted or top-dose-only effect; cell line not stated here; further: potency means the concentration at half of the fitted maximal effect; % of control where 0% means no effect; nearly all actives have a fitted effect of over 65% in size
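Stable cell line, 250 cells/well, 12 h attachment; compounds pinned at 5 concentrations, 24 h; CCCP control. Fixed with nuclear dye, primary antibodies 12 h at 10 degrees C, secondary plus cell stain; laser-scanning cytometer read.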
MCF10A rerep: DNA re-replication induction in MCF 10a cells; MCF 10A DNA re-replication, Hoechst nuclear intensity, 48 h; Potency, µM (highest dose often 46.1 µM), for inactives: at the top dose activity, positive = re-replication, hits mostly activators; 2.9% of 350,000 active; further: potency means the concentration at half of the fitted maximal effect; % of control where 0% means no effect; nearly all actives have a fitted effect of over 50% in size
* hit, by the source's call; i = inactive; ? = inconclusive; nt = not tested or not shown; [ ] = remark or other dose. This is a sample that favours compounds with a hit; in the whole collection about 7.1% have one here. Unless noted, the call rests on the fitted dose curve; in most records, active means well fitted curve in the direction sought with a large enough effect; inconclusive means small, poorly fitted or top-dose-only effect, or another doubt; inactive means no such curve, though single readings can be large; an effect the other way counts as inactive or inconclusive.

SMILES | IL-1B inflam inh | ATXN viability | ATXN2 expr inh | SW480 rereplic | PINK1 expr mod | MCF10A rerep
Cc1ccccc1NC(=O)Nc1nc(C(N)C2CCCCC2)cs1 (stereo unspecified) | -54.4* | i | ? | nt | 0.7% | nt
COc1ccccc1C(CC(=O)c1ccccc1)C(=O)c1ccccc1 (stereo unspecified) | 10.4 | nt | nt | nt | nt | nt
CC(=O)Nc1ccc(-c2csc(-c3cccnc3)n2)cc1 | -55.0* | i | -6.0% | 7.6% | 2.9% | 1.9%
CN(CC(=O)Nc1ccc(N2CCOCC2)cc1)CC(=O)Nc1ccc(C(F)(F)F)cc1 | -24.5 | i | -14.3% | -10.6% | 11.4% | ?
CC1CCc2c(nc3sc4c(c3c2N)CCCC4)C1 (stereo unspecified) | -91.2* | ? | -22.9% | -4.7% | ? | ?
Cn1cc(-c2coc3c(C(=O)NCc4cccc(Cl)c4)cccc23)cn1 | -67.6* | ? | -34.2% | nt | -0.2% | nt
O=C(Nc1ccc(Br)cc1)c1ccc(F)c(S(=O)(=O)NCc2cccs2)c1 | -55.0* | i | -23.2% | -2.6% | ? | ?
O=C(c1ccc(S(=O)(=O)Cc2cc(F)ccc2F)c([N+](=O)[O-])c1)N1CCCC1 | -108.1* | i | 9.4% | 2.5% | -0.8% | ?
CCOc1ccccc1NS(=O)(=O)c1c(C)nc2sccn2c1=O | nt | nt | nt | nt | 0.0% | nt
COc1cc2c(NC3CCN(C)CC3)nc(N3CCCN(C)CC3)nc2cc1OCCN(C)C | nt | nt | nt | nt | 0.3% | nt
COc1ccc(NC(=S)N2CCCN(Cc3cccc(Cl)c3)C2)cc1 | -64.0* | i | -15.9% | 12.7% | 0.5% | ?
Cc1ccc2c(c1)N(CCCC(=O)NCc1cccc(F)c1)C(=O)CO2 | nt | nt | nt | nt | 1.0% | nt
Cc1ccc(-n2nc3c(N4CCC(C(=O)NCCc5ccccc5C)CC4)nnc(C)c3c2C)cc1 | -11.0 | ? | ? | 9.5% | 3.9% | 23.1µM*
Cc1ccc(NC(=O)CN2CCSc3ccc(S(=O)(=O)N4CCCC4)cc32)cc1 | nt | ? | -10.0% | nt | 1.1% | nt
Cc1cccn2c(=O)c3cc(C(=O)NC4CCCC4)c(=N)n(CCc4ccccc4)c3nc12 | 27.6 | nt | -8.8% | 4.61µM* | ? | 2.59µM*
CNC(=O)CSc1nc2nn(-c3ccccc3)c(=O)c-2c2n1CCCCC2 | 41.7 | i | -20.7% | 8.0% | 12.6%[38.3 µM] | 6.5%
CCC(C)NC(=O)C1CCC(CNS(=O)(=O)c2ccc(Cl)cc2)CC1 (stereo unspecified) | nt | nt | nt | nt | -0.6% | nt
Clc1ccc(Nc2ncnc3c2cnn3-c2ccccc2)cc1 | -53.2* | ? | -12.8% | -1.1% | 13.1% | -1.0%
O=C(Nc1nc(-c2cccc([N+](=O)[O-])c2)cs1)C(c1ccccc1)c1ccccc1 | -72.0* | i | -25.2% | 1.8%[9.22 µM] | 2.3% | ?
O=C(O)CNc1ccc(S(=O)(=O)C(F)(F)F)cc1[N+](=O)[O-] | 44.1 | i | 7.4% | -17.0% | 1.0% | 1.0%
O=C(CN1C(=O)S/C(=C\c2ccccc2Cl)C1=O)NCCCn1ccnc1 | -28.9 | i | 9.5% | -8.7% | 1.9% | -7.2%
O=[N+]([O-])c1ccc(S(=O)(=O)CC(CN2CCCCC2)N2CCCCC2)cc1 (stereo unspecified) | -14.3 | ? | nt | -84.5% | 1.7% | 3.7%
CC(C)(Oc1ccc(Cl)cc1)C(=O)OCCCOC(=O)C(C)(C)Oc1ccc(Cl)cc1 | nt | i | -10.6% | nt | nt | nt
Cc1cc(C)nc(/N=C(\N)Nc2cc([N+](=O)[O-])ccc2C)n1 | nt | i | 196.0% | 0.9% | -1.1% | -0.6%
COc1cccc(-c2nc(-c3ccc(C(=O)O)cc3)no2)c1 | nt | i | -10.5% | -10.6% | -1.4% | -1.0%
SMILES | IL-1B inflam inh | ATXN viability | ATXN2 expr inh | SW480 rereplic | PINK1 expr mod | MCF10A rerep
COc1cccc(/C=N/Nc2nccnc2Cl)c1O | 110.6 | ? | 5.62µM* | 0.259µM* | -1.7% | 5.8µM*
Cc1ccc(C(=O)N2CCN=C2SCc2ccc([N+](=O)[O-])cc2)cc1 | ? | ? | ? | -4.9% | -0.9% | 11.0%
CC1CCN(c2nc3ccc(C(=O)NCCCN4CCCCC4C)cc3s2)CC1 (stereo unspecified) | ? | ? | 6.8% | 20.6µM* | 0.2% | 26.5%
Cc1ccc(C(=O)N2CCc3cc(CNC(=O)c4ccccc4F)ccc32)cc1 | nt | nt | nt | nt | -0.8% | nt
CCn1nc(NC(=O)c2ccccn2)c2cc3cccc(C)c3nc21 | 16.1 | i | -4.0% | ? | 10.5% | 11.6µM*
O=C(/C=C/c1ccc(C(F)(F)F)cc1)OC(C(=O)NC1CC1)c1ccccc1 (stereo unspecified) | nt | nt | nt | nt | -0.6% | nt
CC(C)CCNC(=O)Cc1ccc(Nc2nc(=S)[nH]c3ccccc23)cc1 | -65.0* | ? | 8.9% | -2.9% | 3.1% | -0.6%
O=C1CC(=O)OC(c2ccc([N+](=O)[O-])cc2)O1 | -54.7* | ? | nt | nt | -0.4% | nt
CC(=O)c1cccc(NC(=O)/C=C/c2ccc([N+](=O)[O-])s2)c1 | -103.8* | nt | ? | 2.91µM* | 18.2% | 3.66µM*
Cc1ccc(/C(=N\O)c2oc3c(C)c4oc(=O)cc(C)c4cc3c2C)cc1 | -28.6 | ? | ? | 28.4% | ? | ?
Cc1cccn2c(=O)c3cc(C#N)c(=O)n(Cc4cccnc4)c3nc12 | -11.7 | nt | -10.6% | 8.2µM* | -3.4% | 2.59µM*
CCc1ccc(NC(=O)c2ccc(NS(=O)(=O)c3c(C)noc3C)cc2)cc1 | nt | i | -6.8% | nt | 3.1% | nt
CCn1c(C(=O)N2CCCC(C(=O)N3CCN(c4ccccc4)CC3)C2)cc2sccc21 (stereo unspecified) | nt | nt | nt | nt | 1.4% | nt
COC(=O)CSCc1nc(-c2ccc(C(=O)OC)cc2)oc1C | nt | i | 4.47µM* | nt | 0.5% | nt
Cc1ccc2c(c1)-c1onc(C(=O)N3CCN(c4ccc(Cl)cc4)CC3)c1CO2 | nt | i | 2.9% | nt | 1.0% | nt
COc1ccc2c(/C=N/Nc3ccc(C(=O)O)cc3)c[nH]c2c1 | 73.7 | i | 24.4% | 13.5% | 0.2% | 16.7%
CCOc1ccc(/C=C/c2nc(C#N)c(NC(C)c3ccccc3)o2)cc1 (stereo unspecified) | nt | nt | nt | nt | 10.5% | nt
COc1c(Cl)cc(Cl)cc1C(=O)Nc1ccc(CN2CCCCC2)cc1 | -19.9 | ? | ? | -0.7% | 6.0% | 11.6µM*
C[C@]12CC[C@@H]3c4ccc(O)cc4CC[C@H]3[C@H]1C[C@@H](O)[C@H]2O | nt | nt | 10.5% | nt | nt | nt
